Data on 9 compounds can be found in PubChem BioAssay (NCI).

The structures appear in SMILES notation. The panel holds about 83,000 compounds, 20% with a hit somewhere; the sample as a whole holds those more often.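 How to read the values: 0–100, growth inhibition (40 = 60% inhibited); 0, no net growth; -100 to 0, cell death (-40 = 40% of starting cells died; -100 = all dead).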 Unmarked numbers belong to inactive results. Calls of active or inactive are those of the source. The calls were made as follows: active = growth percent below 10; inactive = the rest.

Test in all cases: NCI-60 one-dose screen, 48 h (100 = growth as untreated, 0 = no growth, -100 = all killed)
Conditions in all cases: 10 µM unless noted

Assay [1] deals with SK-MEL-2 melanoma.
Assay [2] concerns EKVX NSCLC.
The test system of assay [3] is SN12C renal.
For assay [4], the system named is UO-31 renal.
Assay [5] concerns TK-10 renal.
Assay [6] has as its system ACHN renal.
The subject of assay [7] is CAKI-1 renal.
Assay [8] relates to A498 renal.
The subject of assay [9] is MOLT-4 leukemia.
For assay [10], the system named is RPMI-8226 leukemia.
Assay [11] has as its system OVCAR-8 ovarian.
Assay [12] relates to OVCAR-5 ovarian.
For assay [13], the system named is OVCAR-4 ovarian.
Assay [14] deals with IGROV1 ovarian.
Assay [15] has as its system OVCAR-3 ovarian.
Assay [16] relates to HS 578T breast.
The test system of assay [17] is NCI/ADR-RES ovarian.
The test system of assay [18] is CCRF-CEM leukemia.
Assay [19] deals with SR leukemia.
Assay [20] relates to SK-OV-3 ovarian.

Consider `C=CCOc1ccc(Cl)cc1Cl`, for which the growth in assay [1] is 119%; in [2] it was 103%; in [3], 105%; in [4], 93.5%; in [5] it was 113%; in assay [6], 102%. The growth in assay [7] was 98%; in assay [8], 107%; in assay [9], 52%; in [10], 113%; in [11] it was 119%; in assay [12], 93.1%. Moreover, the growth in assay [13] is 106%; in assay [14] it was 116%; in [15], 111%; in assay [16] it was 113%; in [17], 109%.

As to `Nc1nc(Cl)cc(Cl)n1`, the growth was 96% in [1]; 103% in assay [2]; 110% in assay [3]; 95.2% in assay [4]; 93.6% in [5]; 105% in assay [6]. In addition, the growth in [7] was 102%; in assay [8], 118%; in [18], 108%; in assay [19], 93.6%; in assay [10], 114%; in assay [11], 112%. Moreover, the growth was 103% in [12]; 112% in assay [13]; 91.1% in [20]; 100% in assay [14]; 111% in assay [15]; 113% in [16]. For the same compound, the growth in [17] was 95.8%.

For the compound `CCOC(=O)Nc1nccs1`, the growth in assay [1] is 111%; in assay [2] it was 99.4%; in assay [3], 97.8%; in [4], 88.1%; in assay [5] it was 104%; in [6], 104%. For the same compound, the growth was 103% in assay [7]; 99.9% in [8]; 110% in [9]; 110% in assay [19]; 100% in assay [10]; 104% in assay [11]. The growth in assay [12] was 110%; in assay [13], 109%; in [20], 99.9%; in assay [14], 97.2%; in assay [15], 109%; in [16], 98.7%. Moreover, the growth in assay [17] was 112%.

Consider `Nc1nc(N)nc(N2CCCCC2)n1`, for which the growth in assay [1] is 100%; in assay [2], 107%; in assay [3], 102%; in assay [4] it was 87.4%; in assay [5], 91.6%; in assay [6], 110%. Also, the growth in assay [7] is 104%; in assay [8] it was 89.6%; in assay [9], 107%; in assay [19], 97.9%; in [10], 101%; in assay [11], 105%. For the same compound, the growth in [12] was 102%; in assay [13], 111%; in [20] it was 106%; in [14] it was 96%; in assay [15], 105%; in assay [16], 97.3%. Also, the growth in [17] is 110%.

For the compound `CN(C)Cc1ccccn1`, the growth in assay [1] is 107%; in assay [2], 99.5%; in assay [3], 100%; in assay [4] it was 87.8%; in assay [5], 105%; in assay [6] it was 102%. In addition, the growth in [7] was 96.8%; in [10], 90.9%; in assay [11] it was 101%; in assay [12], 102%; in [13], 106%; in assay [20], 112%. Further, the growth in assay [14] is 102%; in assay [15] it was 117%; in assay [16], 114%; in assay [17] it was 103%.

As for `CCCCOC(=O)c1ccc(NC(=O)CCl)cc1`, the growth in assay [1] was 62.3%; in assay [2] it was 86%; in assay [3], 18.3%; in assay [4], 57.9%; in assay [5], 92%; in [6], -17.1% (active). Also, the growth was 99.2% in [8]; -15% (active) in assay [18]; 0.49% (active) in [9]; -30.8% (active) in assay [19]; 19.5% in assay [10]; 42.2% in assay [11]. Moreover, the growth was 101% in assay [12]; -53% (active) in assay [13]; 105% in assay [20]; -49.5% (active) in assay [14]; -83.5% (active) in assay [15]; 79.9% in assay [16]. Besides, in assay [17], the growth was 65.2%.

As for `CCc1ccccc1C(=O)N(CC)CC`, the growth in [1] is 123%; in assay [2], 96.6%; in assay [3] it was 105%; in assay [4], 91.1%; in [5], 106%; in assay [6], 104%. For the same compound, the growth is 86.1% in [8]; 97.5% in assay [18]; 96.4% in [9]; 96.3% in [19]; 103% in assay [10]; 105% in assay [11]. Further, the growth in assay [12] is 99.4%; in assay [13], 108%; in assay [20], 118%; in assay [14], 103%; in assay [15], 110%; in assay [16] it was 110%. In addition, the growth in [17] is 109%.

With `Cc1ccc[n+](CCC(N)=O)c1`, the growth is 97.7% in assay [1]; 90.2% in assay [2]; 92% in assay [3]; 85.9% in assay [4]; 94.9% in assay [5]; 105% in assay [6]. Further, the growth in assay [7] is 91.6%; in assay [18], 90.8%; in assay [9] it was 90.9%; in assay [19] it was 59.8%; in assay [10] it was 102%; in assay [11], 103%. In addition, the growth in [12] was 93.8%; in [13], 87.4%; in assay [20], 94.7%; in assay [14] it was 98.7%; in assay [15] it was 111%; in assay [16], 87.3%. The growth in [17] was 97.4%.

With `COc1ccc(C(=O)/C(=N/Nc2ccccc2)c2ccc(OC)cc2)cc1`, the growth in assay [1] was 96.2%; in assay [2], 91.7%; in [3] it was 91.5%; in [4] it was 71.4%; in [5], 112%; in [6], 96.1%. In addition, the growth is 73.9% in assay [7]; 94.1% in assay [18]; 85% in [9]; 86% in assay [19]; 92.9% in assay [10]; 115% in assay [11]. In addition, the growth is 94.2% in [12]; 87.2% in [13]; 104% in assay [20]; 91.5% in assay [14]; 103% in assay [15]; 102% in assay [16]. Besides, the growth in [17] is 97.5%.
